Results taken from the supplement of paper PMC10338343.
± gives the standard deviation.

tested on: MILI (PIWIL2) piRISC loaded with L1MC piRNA (26 nt); experiment: pre-steady-state target cleavage rate (min^-1); guide: L1MC piRNA 5'p-UAACUAAAUACUAUGCAAGCUGUAGG; MIWI and MILI are mouse PIWI proteins and EfPiwi is from a freshwater sponge; tags in brackets are library labels; higher = faster piRNA-guided slicing of the target; settings: auxiliary factor: 500 nM mouse GTSF1
Procedure, shortened: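 Cleave-'n-Seq measured uncleaved targets by sequencing after a transcribed, DNA-blocked target RNA library […] was mixed with 1 nM active affinity-purified piRISC holding one synthetic guide, with or without 500 nM GTSF1 partner protein, at 33 °C in HEPES–potassium acetate buffer for 0–8 or 0–960 min. Counts were normalised to depth and to weakly complementary targets, three trials were pooled, and k3 was capped at 0.0001 min^-1. A burst-and-steady-state fit gave the pre-steady-state cleavage rate.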
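Note: 1 nM active piRISC with 0.1 nM target library at 33 °C single turnover.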

Point of comparison: UCCUGGUACAGCAUGCAUAGUAUUAAGUUA, “pre-steady-state target cleavage rate” value 0.292 ± 0.06. Against it:
- UCCUCCUACAGCUUGGUAAGUAUUUAGUUA — lower, 0.185 ± 0.017
- UCCUGGAUGUGCUUGCAUAGUAUUUAAGUUA — lower, 0.158 ± 0.018
- UCCUCCUACAGUUUGCAUAGUAUUUAGUUA — within error, 0.299 ± 0.013
- UCCUCCUACCAGCUUGCAUAGUAUUUAGUUA — within error, 0.275 ± 0.017
- UCCUCCAACAGCUUGCAUUGUAUUUAGUUA — within error, 0.257 ± 0.018
- UCCUGGAUGAGCAUUGCAUAGUAUUUAGUUA — within error, 0.212 ± 0.022
- UCCUGCAACAGCUUGCAUAGUAUUUAGUAA — within error, 0.333 ± 0.031
- UCCUGGAUGUGGUUGCAUAGUAUUUAGUAA — lower, 0.0925 ± 0.021
- UCCUGCUCACAGCUUGCAUAGUAUUUAGUUA — within error, 0.351 ± 0.019
- UCCUGGAUGUCCUUAGCAUAGUAUUUAGUUA — lower, 0.0724 ± 0.016
- UCCUCCUACAACUUGCAUAGUAUUUAGUUA — within error, 0.266 ± 0.019
- UCCUCCGACAGCUUGCAUAGUAUUUAGUUA — within error, 0.25 ± 0.017
- UCCUCCUAGCAGCUUGCAUAGUAUUUAGUUA — within error, 0.295 ± 0.018
- UCCUGCUUCAGCUUGGAUAGUAUUUAGUUA — within error, 0.268 ± 0.015
- UCCUGCUACAGCUUGCUAGUAUUUAGUUA — lower, 0.0195 ± 0.0079
- UCCUGGAUCAGCUUGGAUAGUAUUUAGUUA — lower, 0.185 ± 0.013
- UCCUGGAACAGCUUGGAUAGUAUUUUGUUA — within error, 0.203 ± 0.034
- UCCUGGAUGUGCUUGCAUUGUAUUUAGUUA — lower, 0.0666 ± 0.013
- UCCUGGAUCAGCAUGCAAAGUAUUUAGUUA — lower, 0.098 ± 0.011
- UCCUGGUACAGCUUGCAUAGUAUAAAGUUA — within error, 0.193 ± 0.046
- UCCUGGAUGUGCUUGCAUAGUAUCUAGUUA — lower, 0.135 ± 0.031
- UCCUGCUACAGCUUGCAUAGUAUUCUAGUUA — within error, 0.26 ± 0.038
- UCCUGGAAACAGCUUGCAUAGUAUUUAGUUA — within error, 0.347 ± 0.019
- UCCUGGAUCAGCUUGCAUAGUAAUUAGUUA — within error, 0.233 ± 0.013
- UCCUGGUACAGCUCGCAUAGUAUUUAGUUA — within error, 0.262 ± 0.023
- UCCUGGAACAGCUCUGCAUAGUAUUUAGUUA — within error, 0.268 ± 0.012
- UCCUCCUUCAGCUUGCAUUGUAUUUAGUUA — within error, 0.226 ± 0.019
- UCCUGGAUGUGCCUGCAUAGUAUUUAGUUA — lower, 0.0999 ± 0.015
- UCCUCCUACUGCAUGCAUAGUAUUUAGUUA — within error, 0.252 ± 0.013
- UCCUGCUACAGCUAGGAUAGUAUUUAGUUA — within error, 0.259 ± 0.015
- UCCUGGAUGAGCUUGCAUAGUAUUUGGUUA — lower, 0.203 ± 0.025
- UCCUCCUAGACCUUGCAUAGUAUUUAGUUA — within error, 0.237 ± 0.024
- UCCUGGUUCAGCUUGCAUAGUUUUUAGUUA — lower, 0.0483 ± 0.013
- UCCUGCUAGAGCUUGCAUAGUAUUUAGUUA — lower, 0.198 ± 0.017
- UCCUGGAUGAGCUUGCAUAGUAUCUUAGUUA — lower, 0.148 ± 0.017
- UCCUGGAUGAGCUUGCAUAGUAUUUAGAUA — lower, 0.135 ± 0.031
- UCCUGGAUCAGCUAGCAUAGUAUUUAGUAA — lower, 0.219 ± 0.012
- UCCUGGAACUGCUUGCAUAGUUUUUAGUUA — lower, 0.0358 ± 0.0071
- UCCUCCUACAGCUUGCAUAGUUUUUAGUUA — lower, 0.0632 ± 0.011

same assay, conditions: auxiliary factor: none (no GTSF1)

Point of comparison: UCCUGGAUGUCCUUAGCAUAGUAUUUAGUUA, “pre-steady-state target cleavage rate” value 0.00307 ± 0.0025. Against it:
- UCCUCCUACAGCUUGGUAAGUAUUUAGUUA — within error, 0.00498 ± 0.0018
- UCCUGGAUGUGCUUGCAUAGUAUUUAAGUUA — higher, 0.00961 ± 0.0032
- UCCUCCUACAGUUUGCAUAGUAUUUAGUUA — higher, 0.00895 ± 0.0021
- UCCUCCUACCAGCUUGCAUAGUAUUUAGUUA — higher, 0.00841 ± 0.0025
- UCCUCCAACAGCUUGCAUUGUAUUUAGUUA — within error, 0.00746 ± 0.0023
- UCCUGGAUGAGCAUUGCAUAGUAUUUAGUUA — higher, 0.0105 ± 0.0025
- UCCUGCAACAGCUUGCAUAGUAUUUAGUAA — within error, 0.00819 ± 0.0029
- UCCUGGUACAGCAUGCAUAGUAUUAAGUUA — within error, 0.0046 ± 0.003
- UCCUGGAUGUGGUUGCAUAGUAUUUAGUAA — higher, 0.0105 ± 0.0041
- UCCUGCUCACAGCUUGCAUAGUAUUUAGUUA — higher, 0.0111 ± 0.0037
- UCCUCCUACAACUUGCAUAGUAUUUAGUUA — higher, 0.0079 ± 0.0018
- UCCUCCGACAGCUUGCAUAGUAUUUAGUUA — higher, 0.00881 ± 0.0021
- UCCUCCUAGCAGCUUGCAUAGUAUUUAGUUA — higher, 0.011 ± 0.0028
- UCCUGCUUCAGCUUGGAUAGUAUUUAGUUA — within error, 0.0068 ± 0.002
- UCCUGCUACAGCUUGCUAGUAUUUAGUUA — within error, 0.00519 ± 0.002
- UCCUGGAUCAGCUUGGAUAGUAUUUAGUUA — higher, 0.00786 ± 0.0022
- UCCUGGAACAGCUUGGAUAGUAUUUUGUUA — within error, 0.00404 ± 0.0026
- UCCUGGAUGUGCUUGCAUUGUAUUUAGUUA — within error, 0.00523 ± 0.0031
- UCCUGGAUCAGCAUGCAAAGUAUUUAGUUA — higher, 0.0074 ± 0.0018
- UCCUGGUACAGCUUGCAUAGUAUAAAGUUA — within error, 0.00524 ± 0.0029
- UCCUGGAUGUGCUUGCAUAGUAUCUAGUUA — within error, 0.00366 ± 0.0031
- UCCUGCUACAGCUUGCAUAGUAUUCUAGUUA — within error, 0.00709 ± 0.0024
- UCCUGGAAACAGCUUGCAUAGUAUUUAGUUA — higher, 0.0105 ± 0.0038
- UCCUGGAUCAGCUUGCAUAGUAAUUAGUUA — higher, 0.0101 ± 0.0024
- UCCUGGUACAGCUCGCAUAGUAUUUAGUUA — higher, 0.0138 ± 0.0045
- UCCUGGAACAGCUCUGCAUAGUAUUUAGUUA — higher, 0.00871 ± 0.0031
- UCCUCCUUCAGCUUGCAUUGUAUUUAGUUA — within error, 0.00662 ± 0.002
- UCCUGGAUGUGCCUGCAUAGUAUUUAGUUA — higher, 0.00951 ± 0.003
- UCCUCCUACUGCAUGCAUAGUAUUUAGUUA — higher, 0.011 ± 0.0022
- UCCUGCUACAGCUAGGAUAGUAUUUAGUUA — within error, 0.00677 ± 0.0024
- UCCUGGAUGAGCUUGCAUAGUAUUUGGUUA — within error, 0.00663 ± 0.0031
- UCCUCCUAGACCUUGCAUAGUAUUUAGUUA — within error, 0.00751 ± 0.0025
- UCCUGGUUCAGCUUGCAUAGUUUUUAGUUA — within error, 0.0081 ± 0.0027
- UCCUGCUAGAGCUUGCAUAGUAUUUAGUUA — within error, 0.00605 ± 0.0021
- UCCUGGAUGAGCUUGCAUAGUAUCUUAGUUA — within error, 0.00732 ± 0.0024
- UCCUGGAUGAGCUUGCAUAGUAUUUAGAUA — within error, 0.00291 ± 0.0024
- UCCUGGAUCAGCUAGCAUAGUAUUUAGUAA — within error, 0.00665 ± 0.0023
- UCCUGGAACUGCUUGCAUAGUUUUUAGUUA — within error, 0.00455 ± 0.0018
- UCCUCCUACAGCUUGCAUAGUUUUUAGUUA — within error, 0.00455 ± 0.0023
